IMPase cell inh: IMPase inhibition in cells. P97697. CHO-M1 cells, IP1 accumulation, HTRF TR-FRET ratio. inhibition (IP1 accumulation), % at 46.1 µM. 120,000 tested, under 10 active. AID 901; active = well fitted curve in the direction sought with a large enough effect in the signal ratio, not every such curve was filed as active; inconclusive = small, poorly fitted or top-dose-only effect, or a change in a side signal; inactive = no such curve, though single readings can be large or run the other way; the % refers to the signal ratio;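 note: cells stimulated with carbachol in lithium chloride buffer; plate controls were DMSO basal wells for no effect and reference inhibitor wells for full effect; higher means more IMPase inhibition seen as more IP1 and lower FRET ratio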
Target sequence (P97697 whole entry, looked up): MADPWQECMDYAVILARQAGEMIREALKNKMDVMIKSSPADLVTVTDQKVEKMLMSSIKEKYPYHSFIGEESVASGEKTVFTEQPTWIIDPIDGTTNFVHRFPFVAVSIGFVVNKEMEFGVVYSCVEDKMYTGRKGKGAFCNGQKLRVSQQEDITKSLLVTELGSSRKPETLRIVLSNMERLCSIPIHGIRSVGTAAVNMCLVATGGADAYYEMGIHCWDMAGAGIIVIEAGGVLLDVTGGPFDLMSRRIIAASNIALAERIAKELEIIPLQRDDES
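Carbachol-driven Gq signalling in CHO-M1 cells (2000/well) generates IP1. Compounds that block IMPase raise IP1 and so reduce the FRET signal from Eu-anti-IP1 and d2-IP1 after a 10 min room-temperature lysis.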
HPGD block: HPGD (human) dehydrogenase inhibition; P15428; purified HPGD, NADH fluorescence kinetic, PGE2 substrate; Potency, µM, inactives show at the top dose activity change, negative = inhibition, usual class: inhibitors; 150,000 tested, 4.3% active; AID 894; note: potency is the fitted concentration of half-maximal effect
Target sequence (P15428 whole entry, looked up): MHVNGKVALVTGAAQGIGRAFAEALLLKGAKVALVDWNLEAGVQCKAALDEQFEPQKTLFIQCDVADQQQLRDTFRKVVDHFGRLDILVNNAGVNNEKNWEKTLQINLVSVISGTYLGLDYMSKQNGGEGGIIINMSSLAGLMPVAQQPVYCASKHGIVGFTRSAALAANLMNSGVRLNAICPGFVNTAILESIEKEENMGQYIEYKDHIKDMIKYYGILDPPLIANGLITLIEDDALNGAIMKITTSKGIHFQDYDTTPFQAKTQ
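NADH formation kinetics: reaction with 30 uM PGE2 and 1 mM NAD+ (final), 20 nM enzyme, Tris-HCl pH 8 with Tween 20, after 15 min compound preincubation at room temperature. Fluorescence change, last versus first of five reads.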
ALDH1A1 inh: ALDH1A1 (human) enzyme inhibition | Potency, µM (series often up to 75.3 µM), without a hit: at the highest dose activity, negative = inhibition, actives largely listed as inhibitors | P00352 | 220,000 tested, 7.3% active | AID 1030 | Purified ALDH1A1, NADH fluorescence, propionaldehyde substrate;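 note: potency is the fitted concentration of half-maximal effect; plate controls were no enzyme wells and a reference inhibitor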
The depositor's hits bear a star; ? = inconclusive; nt = not tested or not shown; [ ] = dose if it differs, or a comment. Rows were chosen to be rich in hits. Some 9% of all compounds tested hit in one or more screens of this group. Unless noted, calls come from the whole dose curve; as a rule, active = well fitted inhibition curve with a large enough effect (not every such curve was filed as active); inconclusive = small, poorly fitted or top-dose-only effect, or another doubt; inactive = no such curve, though single readings can be large or run the other way. Unless noted, % is set by controls: 0 for no effect and ±100 for the full control effect.

SMILES | IMPase cell inh | HPGD block | ALDH1A1 inh
CC(=O)C1=C(O)C(=O)N(c2cccnc2)C1c1ccc(Cl)cc1 (centres undefined) | 5 | -29% | ?
O=C(Nc1cccc(S(=O)(=O)N2CCOCC2)c1)C(c1ccccc1)N1CCCCC1 (centres undefined) | nt | nt | 7.1µM*
Cc1ccc(C(=O)Nc2ccccc2)cc1S(=O)(=O)Nc1ccc(Br)cc1 | -5 | nt | nt
CC(=O)CCc1oc2ccc([N+](=O)[O-])cc2c1-c1ccc(C)o1 | nt | nt | 10µM*
COc1ccc(-c2nnc(SCCC(=O)O)n2-c2ccccc2)cc1 | 11 | 32µM* | ?
COCCn1c(SCCCc2ccccc2)nc2c1c(=O)[nH]c(=O)n2C | 12 | nt | 20µM*
CC1CCCN(C2=C(NS(=O)(=O)c3ccc(Cl)cc3)C(=O)c3ccccc3C2=O)C1 (centres undefined) | nt | -25% | 13µM*
CS(=O)(=O)N(CCC#N)Cc1ccco1 | nt | nt | 2%
ClCc1csc(-c2ccc(Cl)cc2)n1 | nt | -5% | -9%
Cc1cc(C(=O)COc2cccnc2[N+](=O)[O-])c(C)n1-c1ccccc1 | nt | -5% | 20µM*
Cc1cccc(N2CCN(C(=O)CSc3ccsc3[N+](=O)[O-])CC2C)c1 (centres undefined) | nt | -21% | 20%
O=C(NC(NCc1cccnc1)C(Cl)(Cl)Cl)c1cccc2ccccc12 (centres undefined) | -8 | -14% | 6%
CC(C)NCC[C@@H](O)c1cc2ccccc2o1 | nt | -7% | -4%[13.5 µM]
Cc1ccc(S(=O)(=O)N2CCCN(S(=O)(=O)c3ccc(C)c(C)c3)CC2)cc1C | 0 | -1% | ?
CCOC(=O)CS(=O)(=O)c1nc(-c2ccccc2)cc(C(F)(F)F)n1 | 12 | 14µM* | -1%
COc1cccc(CNC(=O)CCC2CCCN(Cc3cc4ccccc4o3)C2)c1 (centres undefined) | nt | nt | -1%
CC(Nc1n[nH]c(=O)[nH]c1=O)C(=O)N/N=C/c1cccs1 (centres undefined) | nt | nt | 9%
N#Cc1ccc(C(=O)CSc2nnc(-c3ccc(C(F)(F)F)cn3)s2)cc1 | nt | nt | 35µM*
CC(C)c1ccc(NC(=O)C(c2ccccc2)N(Cc2ccco2)C(=O)CC2NC(=O)NC2=O)cc1 (centres undefined) | nt | nt | 7.9µM*
C=CCn1c(SCC(=O)NC(=O)NCCC)nnc1C1CCCCC1 | 0 | -13% | 5.6µM*
O=C(Cn1nc(-c2ccccc2Cl)ccc1=O)Nc1ccc(Br)cc1 | nt | nt | 7.9µM*
Cc1cnc(C(=O)Nc2ccc(N3CCCCC3)cc2)cn1 | nt | nt | 2%
CCCCCc1cc(O)c2c(C)cc(=O)oc2c1 | -6 | -20% | 1.8µM*
COCCCNC(=S)N1CCN(S(=O)(=O)c2ccc(OC)cc2)CC1 | nt | nt | 0%
Cc1ccc(NC(=O)COc2ccc(/C=C3/SC(=Nc4ccccc4)N(Cc4cccnc4)C3=O)cc2)cc1 | 4 | -20% | -4%
SMILES | IMPase cell inh | HPGD block | ALDH1A1 inh
Cn1cccc1Cc1nnc(SCC(=O)Nc2ccccc2)n1-c1ccc(F)cc1 | 7 | -10% | ?
Cc1ccc(SC(C)C(=O)NCc2ccncc2)cc1 (centres undefined) | nt | nt | -3%
CCCCc1cc2c(cn1)=C(OC(=O)CCC(=O)OC)C(C)(OC(=O)CC)C(=O)C=2 (centres undefined) | nt | -6% | ?
COc1ccccc1-n1c(-c2cc(-c3ccc(F)cc3)n[nH]2)n[nH]c1=S | nt | nt | 32µM*
CCOc1ccc(NC(=O)Nc2cccs2)cc1 | 0 | -11% | -10%
COc1ccc(N(CC(=O)NCc2ccco2)S(C)(=O)=O)cc1 | -8 | -7% | 2%
COC(=O)[C@@]1(Cc2ccc(F)cc2)[C@H]2c3cc(C(=O)N(C)C)n(CCCNc4ccc(C(F)(F)F)cc4Cl)c3C[C@H]2CN1C(=O)c1ccccc1 | nt | -8% | -8%
COc1ccc(OC)c(NC(=O)CCc2nc(-c3ccc(C)cc3)no2)c1 | 1 | nt | nt
O=C(CCS(=O)(=O)Cc1ccccc1)N1CCc2ccccc2C1 | -4 | -5% | ?
C#CCCCCCCCCCCCC(O)CC(O)COC(C)=O (centres undefined) | nt | -24% | 14µM*
Cc1ccc(NC(=S)N2CCC(c3ccc(C)cc3)C2)cc1 (centres undefined) | nt | nt | 28µM*
CCCCC[C@H](O)/C=C/C=C\C/C=C\CCCCC(=O)O | nt | 2% | 0%
Cc1cc(F)ccc1NC(=O)c1ccc(NS(=O)(=O)c2cc(C(C)(C)C)ccc2C)cc1 | nt | -11% | 2.5µM*
O=C(N/C(=C\c1ccc([N+](=O)[O-])cc1)C(=O)N1CCCCC1)c1ccccc1 | nt | nt | 2%
CCCNC(=O)OC[C@H]1O[C@@H](CCO/N=C2/[C@H]3O[C@@H]3[C@@H](O)[C@H]3[C@H]2CCn2c(=O)n(-c4ccccc4)c(=O)n23)C=C[C@@H]1Oc1ccc(OC)cc1 | nt | nt | -14%[13.5 µM]
CCOC(=O)C1CCCN(S(=O)(=O)c2ccc(Br)c(OC)c2)C1 (centres undefined) | 6 | -7% | 11µM*
CC(=O)OCC(OC(C)=O)C(OC(C)=O)C(OC(C)=O)C(OC(C)=O)C(COC(C)=O)OC(C)=O (centres undefined) | nt | -9% | 11%
Cc1cccc(Cn2c(SCC(=O)Nc3ccccc3)nc3c2c(=O)[nH]c(=O)n3C)c1 | -8 | 22µM* | ?
COC(=O)c1cc2sccc2n1CC(=O)N1CCCc2ccccc21 | ? | -9% | -7%
CNC(=S)N/N=C/c1cn(CCOc2ccc(OC)cc2)c2ccccc12 | nt | -27% | -15%
C=CCn1c(SCC(=O)Nc2ncc(Cc3ccc(Br)cc3)s2)nnc1-c1ccncc1 | 2 | -3% | 6%
O=C(c1ccco1)N1CCCN(Cc2nc(Cc3ccccc3)no2)CC1 | nt | nt | -1%
O=C(Cc1cccs1)N/N=C/c1ccco1 | 2 | -12% | -3%
Cn1ncc(S(=O)(=O)Cc2ccccc2)c(Cl)c1=O | nt | nt | 1.1µM*
CCOc1cc(N2CCOCC2)c(OCC)cc1NC(=O)CSc1ncn[nH]1 | nt | nt | -7%
SMILES | IMPase cell inh | HPGD block | ALDH1A1 inh
O=C(Nc1ccc(F)cc1)c1sc(Cl)nc1-c1ccccc1 | nt | -10% | -6%
Cc1cccc2cc(COC(=O)C(C)(C)C)c(=O)[nH]c12 | 7 | -9% | ?
CCOC(=O)c1sc(N)nc1-c1ccccc1 | -5 | -27% | ?
COc1cnc(-c2ccccn2)nc1Sc1ccc(Cl)cc1 | 1 | -3% | -15%
O=C(Oc1ccccc1OC(=O)N1CCOCC1)N1CCOCC1 | -8 | 5% | 4%
COc1cc2c(cc1NC(=O)c1ccccc1C)n(C)c(=O)n2C | -9 | nt | nt
CCn1cc(C(=O)NCc2ccccn2)c(=O)c2cc(S(=O)(=O)N3CCCCC3)ccc21 | 12 | ? | 11µM*
c1ccc(CNc2oc(-c3ccccc3)nc2-c2ccccc2)cc1 | nt | -10% | -12%
Cc1cnc(C(=O)OCC(=O)N2c3ccccc3NC(=O)C2(C)C)cn1 | 1 | -7% | 7%
OCC(O)C(O)C(O)C(O)c1nc2ccccc2[nH]1 (centres undefined) | nt | nt | -7%
CC(C)NC(=S)N1CCN(Cc2ccc3c(c2)OCO3)CC1 | nt | nt | 22µM*
Cc1csc(NC(=O)c2cc3c(s2)-c2ccccc2OC3)n1 | -5 | ? | ?
O=C(NC(=S)Nc1ccc2ncccc2c1)c1ccccc1 | nt | nt | 3.5µM*
Cc1c(C(=O)NCC2COc3ccccc3O2)oc2ccc(S(=O)(=O)N3CCOCC3)cc12 (centres undefined) | 15 | -26% | -12%
COc1ccc(NC(=S)NC(C)c2ccncc2)cc1OC (centres undefined) | nt | nt | 1%
C/C(Cc1ccccc1)=N\NC(=O)CNC(=O)c1ccc(Cl)cc1 | nt | nt | 5%
CCNc1nc(NC(C)C)nc(Oc2ccc(/C=N/O)cc2)n1 | -2 | -11% | 2%
C/C(Cl)=C/Cn1c(=O)c2c(nc(Br)n2Cc2ccccc2)n(C)c1=O | ? | -18% | -4%
CCn1c(C)nc2cc(C(=O)n3cc(C(=O)c4ccccc4O)cn3)ccc21 | -6 | nt | 4%

Screening results (PubChem BioAssay)
